Source: PubChem (National Center for Advancing Translational Sciences (NCATS))
Pol beta inh: blocks human DNA polymerase beta activity; P06746; Pol beta primer extension/strand displacement, fluorescence kinetic; 340,000 compounds, 1.3% hits; AID 485314; Potency, µM (highest dose often 114 µM), inactives show top-dose activity change, negative = inhibition, most hits filed as inhibitors; further: potency means the concentration at half of the fitted maximal effect; on the % scale 0 is the no-effect control and ±100 the full control effect
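Human Pol beta at 10 nM; strand-displacement substrate 50 nM final. Compound exposure 15 min at room temperature before start, reaction 10 min at room temperature.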
POLH inh: DNA polymerase eta (human) inhibition; Q9Y253; AID 588591; 390,000 compounds, 1.2% hits; recombinant Pol eta, fluorescent DNA replication assay; Potency, µM (doses to about 114 µM), for inactives: top-dose activity change, negative = inhibition, hits mostly inhibitors; further: potency means the concentration at half of the fitted maximal effect; on the % scale 0 is the no-effect control and ±100 the full control effect
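Fluorescent replication assay: 50 nM final substrate added after a 15 min room-temperature compound preincubation with 10 nM enzyme. Signal taken at 0 min and again at 10 min.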
PI5P4K alpha inh: blocks human PI5P4K alpha kinase activity | 330,000 compounds, 1.2% hits | PI5P4Kalpha enzyme, ADP-Glo luminescence, 60 min; hits give low values | max response, % | AID 652105; active means max response of -50% or lower; inconclusive means between -30% and -50%; inactive means -30% or higher; further: value at the top dose of about 77 µM; on the % scale 0 is the no-effect control and ±100 the full control effect
Target sequence (P48426 whole entry, looked up): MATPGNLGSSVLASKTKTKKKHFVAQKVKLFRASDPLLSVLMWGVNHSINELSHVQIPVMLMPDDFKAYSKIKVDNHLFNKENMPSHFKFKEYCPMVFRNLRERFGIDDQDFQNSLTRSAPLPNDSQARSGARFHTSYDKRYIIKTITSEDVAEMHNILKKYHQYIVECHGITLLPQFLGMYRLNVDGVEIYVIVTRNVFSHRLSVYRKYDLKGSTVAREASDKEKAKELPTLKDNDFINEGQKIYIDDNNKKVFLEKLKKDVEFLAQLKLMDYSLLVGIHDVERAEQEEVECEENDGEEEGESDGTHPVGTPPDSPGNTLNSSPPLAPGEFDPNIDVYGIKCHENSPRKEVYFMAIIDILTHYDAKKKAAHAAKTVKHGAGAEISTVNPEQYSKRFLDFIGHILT
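ADP-Glo luminescence end-point after a 60 min room-temperature kinase reaction. PI5P4Kalpha and substrate in HEPES pH 7.4 buffer with EGTA, 0.1% CHAPS and 5% DMSO; ATP at 5 microM final.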
POLI inh: DNA polymerase iota (human) inhibition; 390,000 compounds, 1% hits; Q9UNA4; Pol iota fluorescent replication assay, 10 min; AID 588590; Potency, µM (series often up to 115 µM), inactives show top-dose activity, negative = inhibition, usual class: inhibitors; further: potency means the concentration at half of the fitted maximal effect
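Pol iota at 10 nM preincubated 15 min with compounds at room temperature; reaction started with fluorescent substrate, 50 nM final. Fluorescence read kinetically at 0 and 10 min; buffer-only wells as negative control.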
Pol kappa inh: blocks human DNA polymerase kappa activity. purified Pol kappa, fluorescent DNA synthesis assay, 10 min. Potency, µM (top dose mostly 107 µM), for the others: top-dose activity, negative = inhibition, hits mostly inhibitors. 400,000 compounds, 0.53% hits. AID 588579; further: potency means the concentration at half of the fitted maximal effect; on the % scale 0 is the no-effect control and ±100 the full control effect
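Kinetic fluorescence readout at 0 and 10 min followed reaction start with substrate at 50 nM final. Beforehand, enzyme (10 nM Pol kappa) stood 15 min with compound at room temperature; buffer-only wells were negative controls.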
WRN helicase inh: WRN helicase (human) inhibition | Q14191 | Potency, µM (series often up to 114 µM), for inactives: at the top dose activity change, negative = inhibition, hits mostly inhibitors | 360,000 compounds, 0.46% hits | WRN helicase unwinding, fluorescent forked duplex, kinetic | AID 651768; further: potency means the concentration at half of the fitted maximal effect; on the % scale 0 is the no-effect control and ±100 the full control effect; nearly all actives have a fitted effect of over 55% in size
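Enzyme (20 nM final) and test compound sit together 15 min at room temperature before substrate addition. Substrate is a single-forked duplex oligonucleotide (100 nM) labelled with fluorophore and quencher, with 2 mM ATP; helicase unwinding raises red fluorescence, read kinetically.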
ADP-Glo counter: ADP-Glo luciferase interference, PI5P4K counter-screen; shares compounds with PI5P4K alpha inh; ADP-Glo detection counter-screen, luciferase luminescence, no enzyme; Potency, µM (highest dose often 76.9 µM), for the others: at the top dose activity change, negative = inhibition, most hits filed as inhibitors; 1,100 tested, under 10 active
* marks the source's active call; other numbers are inactive results; ? = inconclusive; nt = not tested or not shown; [ ] = another dose, or the depositor's remark. This is a sample that favours compounds with a hit; in the whole collection about 2.8% have one here. Unless noted, the call rests on the fitted dose curve; in most records, active means well fitted curve in the direction sought with a large enough effect; inconclusive means small, poorly fitted or top-dose-only effect, or another doubt; inactive means no such curve, though single readings can be large; an effect the other way counts as inactive or inconclusive.

SMILES	Pol beta inh	POLH inh	PI5P4K alpha inh	POLI inh	Pol kappa inh	WRN helicase inh	ADP-Glo counter
CC(=O)NCCNC(=O)c1ccc(Cn2c(=O)[nH]c3ccsc3c2=O)cc1	56%	-24%	-5	21%	0%	1%	nt
Cc1cc[n+](CC#N)cc1	nt	nt	nt	45%	-30%	nt	nt
COC(=O)[C@H](C)NS(=O)(=O)C1CC1	nt	nt	nt	9%	6%	nt	nt
O=C(Cn1cncn1)NCc1ccccc1Br	21%	-10%	-62*	3%	-6%	22%	-2%
O=C(CC1C(=O)NCCN1CC1CCCCC1)NCc1cc(F)ccc1F (stereo not drawn)	2%	-15%	-63*	59%	2%	-34%	6%
O=C(NCc1ccccc1)c1ccc2c(c1)S(=O)(=O)c1cc(Cl)ccc1C2=O	nt	-10%	10	24%	-3%	-7%	nt
O=C(NCc1ccccc1)C(c1ccc(-c2ccccc2)cc1)n1c(=O)c(-c2ccco2)nc2ccccc21 (stereo not drawn)	nt	nt	-73*	nt	nt	-33%	-7%
COC(=O)c1c(NC(C)=O)sc(C(=O)Nc2ccccc2)c1C	28%	?	?	13%	-19%	0%	2%
COc1ccc(-c2nc3scc(CCNC(=O)c4cc(OC)cc(OC)c4)n3n2)cc1	4%	-18%	nt	24%	2%	nt	nt
Cc1cc(NS(=O)(=O)c2ccc(NC(=O)COc3ccc(Br)cc3)cc2)nc(C)n1	2%	4%	-54*	-1%	-24%	-9%	-1%
Cc1c(NC(=O)COC(=O)c2c3c(nc4ccccc24)CCCC3)c(=O)n(-c2ccccc2)n1C	-20%	-18%	-1	?	0%	-19%[57.1 µM]	nt
COc1ccccc1NC(=O)c1cc2ccc3cccnc3c2[nH]1	-24%	-19%	nt	3%	-7%[60.1 µM]	nt	nt
COc1ccc(S(=O)(=O)N2CCOCC2)cc1C(=O)NC1CCCCCC1	nt	-6%	-3	24%	-10%	0%	nt
CN(C)C(=O)c1ccc(-c2nc(NCc3ccccc3)c3ccccc3n2)cc1	nt	nt	nt	nt	-6%[60.1 µM]	nt	nt
O=[N+]([O-])c1ccccc1/C=C/c1ccnc2ccccc12	nt	nt	nt	?	-19%	nt	nt
COc1ccc(C(=O)N/N=C/c2sc(=O)n(Cc3cccc(C(=O)O)c3)c2Cl)cc1	-7%	?	-7	18%	-8%	-22%	nt
CC(C)(C)[C@H]1C=C(C(=O)N2CCOCC2)O[C@@H](OCc2ccc(CO)cc2)C1	45%	-2%	0	?	-1%	-3%	3%
COc1ccc(NC(=O)c2sc3nc(C)c(C(=O)Nc4ccc(C)cc4C)c(-c4ccc(C)o4)c3c2N)cc1	7%	-8%	nt	29%	-13%	nt	nt
CC(=O)Nc1cc(-c2cccc(N)c2)cn2c(-c3ccccc3)cnc12	nt	nt	-20	nt	nt	-17%	nt
CC(C)(C)n1ncc2c(=O)n(Cc3cccc(-c4cccs4)c3)cnc21	nt	nt	nt	-44%	-11%	nt	nt
CC(=O)c1ccc(N=Nc2ccc(C)cc2)cc1	23%	-22%	11	77%	-3%	-1%	nt
NC(=O)c1ccsc1NC(=O)COC(=O)c1ccccn1	nt	?	-52*	?	?	-6%[11.6 µM]	-3%
COc1ccc(C2CC(=O)c3cnc(NC(=O)c4ccco4)nc3C2)cc1 (stereo not drawn)	-6%	1%	-12	24%	-4%	-18%	nt
O=C(Nc1ccc2c(c1)OCO2)c1n[nH]c(=O)c2ccccc12	?	-16%	-57*	?	-24%	-9%	1%
CN(Cc1ccccc1)C(=O)c1csc([C@H]2C[C@H](O)[C@@H](CO)O2)n1	nt	nt	0	nt	nt	1%	-3%
SMILES	Pol beta inh	POLH inh	PI5P4K alpha inh	POLI inh	Pol kappa inh	WRN helicase inh	ADP-Glo counter
Cc1c(OCC(F)(F)F)ccnc1CS(=O)c1nc2ccccc2[nH]1 (stereo not drawn)	20%	-19%	-67*	-1%	-5%[60.1 µM]	-1%	-4%
Cc1cc(C)cc(-n2c3ccc(NC(=O)Cc4cccc5ccccc45)cc3c(=O)n2C)c1	nt	nt	6	nt	nt	1%	nt
O=C(Nc1nccs1)[C@@H]1CC=C[C@@H]2CCN(C3CC3)C(=O)[C@@H]21	nt	nt	nt	4%	-6%	nt	nt
Nc1nc(N)c2cc(Sc3ccc(Cl)cc3)ccc2n1	nt	?	-15	nt	nt	4%	nt
CC(NC(=O)c1sc2cc([N+](=O)[O-])ccc2c1Cl)C(C)(C)C (stereo not drawn)	9%[57.1 µM]	-2%	-52*	?	-13%	?	-3%
O=S(=O)(Nc1nc(-c2ccccc2)cs1)c1cc(Cl)ccc1Cl	45µM*	?	-51*	?	-43%	-26%	-2%
Cc1cc(C(=O)Nc2cccc3c2O[C@@H](CN(C)S(C)(=O)=O)[C@H](C)CN([C@@H](C)CO)C3=O)n(C)n1	nt	-7%	0	-5%	-8%	4%	2%
CCN1C(=O)[C@@H]2[C@H](C1=O)[C@@H]1C(=O)Nc3ccccc3C(=O)N1[C@@H]2c1cccc(Cl)c1	24%	-13%	-2	30%	-13%	8%	nt
CCN(CC(=O)Nc1ccc(NC(C)=O)cc1)C(=O)c1cc2c(s1)CCCC2	nt	?	-50*	?	-22%	-6%	-6%
OCCCNc1cc(-c2ccnc(Nc3cccc(Cl)c3)n2)ccn1	4%	-5%	-51*	-3%	-12%	-14%	5%
CC(C)Cc1ccc(CN2C(C)C(=O)N(Cc3cn(Cc4ccco4)nn3)CCS2(=O)=O)cc1 (stereo not drawn)	nt	nt	-64*	nt	nt	-18%	-4%
COc1cccc(C2CC(=O)N3CN(c4cccc(Cl)c4C)CSC3=C2C#N)c1OC (stereo not drawn)	2%	-8%	-93*	-1%	-9%	-3%	-14%
O=C(Nc1ccccc1Cl)OC1CCCCC1	9%	-20%	23	40%	0%	-11%	nt
O=C(NC(Cc1ccccc1)C(=O)O)/C(=C/c1cccc(Br)c1)NC(=O)c1ccco1 (stereo not drawn)	0%	-13%	2	3%	-18%	-10%	nt
COc1ccccc1N(CC(=O)N1CCC(C(N)=O)CC1)S(=O)(=O)c1ccccc1	30%	-98%	-75*	?	?	-6%[11.6 µM]	-7%
CCn1cc(C(=O)N2CCN(c3cccc(Cl)c3)CC2)c(=O)c2cc(S(=O)(=O)N3CCC(C)CC3)ccc21	7%	-22%	nt	0%	-3%	nt	nt
O=C(Nc1cccc(Cl)c1)N1CCOCC1	-13%	-20%	-1	-26%	-12%	-10%	nt
O=C(Nc1ccc(Br)cc1)C1CCN(c2ncccn2)CC1	21%	-17%	nt	15%	9%	nt	nt
